# Data taken from PubChem BioAssay (NCATS).
# Values without a mark were called inactive. Inconclusive results are not listed. A call without a number means that no potency is given here. Calls of active or inactive are those of the source. The call rests on the fitted dose curve; in most records, active means well fitted curve in the direction sought with a large enough effect; inconclusive means small, poorly fitted or top-dose-only effect, or another doubt; inactive means no such curve, though single readings can be large; an effect the other way counts as inactive or inconclusive.
# Experiments:
# [1] = Quantitative High-Throughput drug screen in 47 multiple myeloma cell lines against the NCATS MIPE library collection: FR4_PLB cell viability assay (AID 1918924; further: nearly all actives have a fitted effect of over 35% in size; further: potency means the concentration at half of the fitted maximal effect)
# In short: (§1)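 Myeloma cells (500 per well) were exposed to MIPE 4.0 compounds by pin transfer and incubated 48 hours at 37C, 5% CO2. Viability was read as ATP by CellTiter-Glo luminescence, normalised to DMSO (100%) and media-only (0%) wells.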
# [2] = Quantitative High-Throughput drug screen in 47 multiple myeloma cell lines against the NCATS MIPE library collection: Delta47_JCRB cell viability assay (AID 1918925; further: nearly all actives have a fitted effect of over 45% in size; further: potency means the concentration at half of the fitted maximal effect)
# In short: (§2)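 Approved and investigational drugs from MIPE 4.0 were added by pin tool to 500 cells per well. After 48 hours at 37C, ATP-based CellTiter-Glo luminescence indicated remaining viability.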
# [3] = Quantitative High-Throughput drug screen in 47 multiple myeloma cell lines against the NCATS MIPE library collection: EJM_DSMZ cell viability assay (AID 1918926; further: nearly all actives have a fitted effect of over 30% in size; further: potency means the concentration at half of the fitted maximal effect)
# In short: as §2
# [4] = Quantitative High-Throughput drug screen in 47 multiple myeloma cell lines against the NCATS MIPE library collection: AMO1_DSMZ cell viability assay (AID 1918927; further: nearly all actives have a fitted effect of over 30% in size; further: potency means the concentration at half of the fitted maximal effect)
# In short: as §2
# [5] = Quantitative High-Throughput drug screen in 47 multiple myeloma cell lines against the NCATS MIPE library collection: ARP1_JJKsccF8 cell viability assay (AID 1918928; further: nearly all actives have a fitted effect of over 40% in size; further: potency means the concentration at half of the fitted maximal effect)
# In short: (§3)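 Viability screen: myeloma cells (500/well) incubated 48 h at 37 °C, humidified 5% CO2, with pinned library compounds; CellTiter-Glo added, luminescence read; DMSO wells set 100%, medium-only wells 0%.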
# [6] = Quantitative High-Throughput drug screen in 47 multiple myeloma cell lines against the NCATS MIPE library collection: ARD_JJKsccE7 cell viability assay (AID 1918929; further: potency means the concentration at half of the fitted maximal effect)
# In short: as §2
# [7] = Quantitative High-Throughput drug screen in 47 multiple myeloma cell lines against the NCATS MIPE library collection: Karpas620_DSMZ cell viability assay (AID 1918959); further: nearly all actives have a fitted effect of over 30% in size; further: potency means the concentration at half of the fitted maximal effect
# In short: as §1
# [8] = Quantitative High-Throughput drug screen in 47 multiple myeloma cell lines against the NCATS MIPE library collection: KMM1_JCRB cell viability assay (AID 1918960); further: nearly all actives have a fitted effect of over 30% in size; further: potency means the concentration at half of the fitted maximal effect
# In short: as §3
# [9] = Quantitative High-Throughput drug screen in 47 multiple myeloma cell lines against the NCATS MIPE library collection: INA6_PLB cell viability assay (AID 1918965; further: nearly all actives have a fitted effect of over 55% in size; further: potency means the concentration at half of the fitted maximal effect)
# In short: (§4)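 CellTiter-Glo ATP luminescence gave viability after 48 h compound treatment at 37C of 500 multiple myeloma cells per well. Normalisation used DMSO-only wells as 100% and media-only wells as 0% viability; primary qHTS of approved and investigational drugs.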
# [10] = Quantitative High-Throughput drug screen in 47 multiple myeloma cell lines against the NCATS MIPE library collection: H1112_PLB cell viability assay (AID 1918967; further: nearly all actives have a fitted effect of over 30% in size; further: potency means the concentration at half of the fitted maximal effect)
# In short: as §2
# [11] = Quantitative High-Throughput drug screen in 47 multiple myeloma cell lines against the NCATS MIPE library collection: Karpas417_ECACC cell viability assay (AID 1918961); conditions: Karpas417 myeloma viability, CellTiter-Glo ATP luminescence, 48 h; viability (% of DMSO): at 45.8 µM (top of the series); further: potency means the concentration at half of the fitted maximal effect
# In short: as §4
# [12] = Quantitative High-Throughput drug screen in 47 multiple myeloma cell lines against the NCATS MIPE library collection: JIM3_ECACC cell viability assay (AID 1918963; further: nearly all actives have a fitted effect of over 35% in size; further: potency means the concentration at half of the fitted maximal effect)
# In short: as §1
# [13] = Quantitative High-Throughput drug screen in 47 multiple myeloma cell lines against the NCATS MIPE library collection: JJN3_DSMZ cell viability assay (AID 1918966; further: nearly all actives have a fitted effect of over 50% in size; further: potency means the concentration at half of the fitted maximal effect)
# In short: as §2
# [14] = Quantitative High-Throughput drug screen in 47 multiple myeloma cell lines against the NCATS MIPE library collection: Karpas25_ECACC cell viability assay (AID 1918968; further: nearly all actives have a fitted effect of over 35% in size; further: potency means the concentration at half of the fitted maximal effect)
# In short: as §2
# [15] = target: Luciferin 4-monooxygenase (Photinus pyralis) (UniProt P08659); test: Primary firefly luciferase (FLuc) qHTS assay for identification of artifact compounds. (AID 1845220); conditions: outcome: dose series up to 54.1 µM; further: nearly all actives have a fitted effect of over 60% in size
# In short: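 Compounds sat 15 min at room temperature with 10 uM luciferin and 10 uM ATP (pH 7.6 Tris acetate). Firefly luciferase (10 nM final) was then added, and luminescence was read 5 min later. Data normalized to no-enzyme and DMSO controls were Hill-fitted.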
# [16] = Primary fluorescence-based thiol-reactive (MSTI) qHTS assay for identification of artifact compounds. (AID 1845221);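 further: thiol-reactive compounds lower the probe fluorescence signal; nearly all actives have a fitted effect of over 65% in size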
# In short: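 Curve-fitted percent inhibition (4-parameter Hill) derived from fluorescence, Ex 525/Em 598 nm, scaled with Acetyl-MSTI and MSTI; 1 h incubation at room temperature.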
# [17] = system: Nanoluciferase (engineered Oplophorus gracilirostris luciferase); test: Primary Nanoluciferase (NLuc) qHTS assay for identification of artifact compounds. (AID 1845222)
# In short: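 Luminescence from secreted NLuc (filtered, 1:55-diluted S16 cell medium) read 5 min after Nano-Glo substrate; compounds preincubated 15 min, RT. Hill fits of inhibition normalized to DMSO and no-enzyme.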
# [18] = Primary redox qHTS assay for identification of artifact compounds. (AID 1845223)
# In short: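 Redox-cycling detection via DTT (250 uM final) oxidation coupled to Amplex Red (25 uM)/HRP (250 mU/mL) in HBSS. 15 min preincubation plus 30 min after DTT, room temperature. Ex/Em 525/598 nm; 4-parameter Hill fit against DMSO and 10 uM DA3003.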
# [19] = Quantitative High-Throughput drug screen in 47 multiple myeloma cell lines against the NCATS MIPE library collection: JIM1_ECACC cell viability assay (AID 1918964; further: potency means the concentration at half of the fitted maximal effect)
# In short: as §2
Compound,Potency [1],Potency [2],Potency [3],Potency [4],Potency [5],Potency [6],Potency [7],Potency [8],Potency [9],Potency [10],Potency [11],Potency [12],Potency [13],Potency [14],outcome [15],Potency [16],outcome [17],Potency [18],Potency [19]
O=C(O)C1CCCN(CCC=C(c2ccccc2)c2ccccc2)C1 (stereo unspecified),inactive,inactive,inactive,inactive,inactive,inactive,inactive,inactive,inactive,inactive,–,–,–,–,–,–,–,–,–
Cc1ccc(S(=O)(=O)N[C@@H](Cc2ccccc2)C(=O)CCl)cc1,20.9 µM (active),5.26 µM (active),16.6 µM (active),13.2 µM (active),20.9 µM (active),–,11.8 µM (active),13.2 µM (active),–,16.6 µM (active),11.8 µM (active),13.2 µM (active),18.7 µM (active),9.35 µM (active),–,–,–,–,–
CC[C@H](C)C(=O)O[C@H]1C[C@@H](C)C=C2C=C[C@H](C)[C@H](CC[C@@H]3C[C@@H](O)CC(=O)O3)[C@H]21,11.8 µM (active),–,inactive,–,23.5 µM (active),inactive,–,inactive,–,–,–,–,–,–,inactive,inactive,inactive,inactive,–
Cc1noc(NS(=O)(=O)c2ccc(N)cc2)c1C,inactive,inactive,inactive,inactive,inactive,inactive,–,inactive,inactive,inactive,inactive,inactive,–,inactive,–,–,–,–,–
Cc1nnc(C(=O)NC(C)(C)c2nc(C(=O)NCc3ccc(F)cc3)c(O)c(=O)n2C)o1,inactive,inactive,inactive,0.0042 µM (active),inactive,–,inactive,inactive,inactive,inactive,–,inactive,–,inactive,inactive,–,inactive,inactive,–
CCCCc1oc2ccc(NS(C)(=O)=O)cc2c1C(=O)c1ccc(OCCCN(CCCC)CCCC)cc1,16.6 µM (active),11.8 µM (active),16.6 µM (active),–,16.6 µM (active),16.6 µM (active),20.9 µM (active),20.9 µM (active),9.35 µM (active),18.7 µM (active),–,18.7 µM (active),14.8 µM (active),16.6 µM (active),inactive,–,inactive,inactive,10.5 µM (active)
CC(C(=O)O)c1ccc2c(c1)CC(=O)c1ccccc1S2 (stereo unspecified),inactive,inactive,inactive,–,inactive,–,–,inactive,–,inactive,0.0209 µM (active),inactive,–,18.7 µM (active),inactive,inactive,inactive,inactive,–
CN1CCN(c2c(F)cc3c(=O)c(C(=O)O)cn4c3c2OCN4C)CC1,inactive,inactive,inactive,inactive,inactive,inactive,inactive,inactive,inactive,inactive,–,inactive,inactive,inactive,–,–,–,–,–
CNS(=O)(=O)CCc1ccc2[nH]cc(C3CCN(C)CC3)c2c1,16.6 µM (active),1.18 µM (active),–,2.35 µM (active),–,–,–,18.7 µM (active),2.09 µM (active),–,16.6 µM (active),2.35 µM (active),0.0418 µM (active),0.935 µM (active),inactive,inactive,inactive,inactive,–
CCc1c2c(nc3ccc(OC(=O)N4CCC(N5CCCCC5)CC4)cc13)-c1cc3c(c(=O)n1C2)COC(=O)[C@]3(O)CC,0.935 µM (active),1.32 µM (active),4.69 µM (active),1.32 µM (active),0.743 µM (active),–,–,0.935 µM (active),–,1.32 µM (active),–,–,–,2.64 µM (active),–,–,–,–,–
CCN1CCCC1CNC(=O)c1cc(S(N)(=O)=O)ccc1OC (stereo unspecified),inactive,inactive,inactive,inactive,inactive,inactive,inactive,inactive,–,–,inactive,–,–,2.09 µM (active),–,–,–,–,–
O=C(NCC1CN(c2ccc(N3CCOCC3=O)cc2)C(=O)O1)c1ccc(Cl)s1 (stereo unspecified),–,–,inactive,–,–,–,–,–,–,inactive,–,inactive,–,16.6 µM (active),inactive,inactive,inactive,inactive,–
CN(C)CCc1c[nH]c2ccc(C[C@H]3COC(=O)N3)cc12,inactive,inactive,inactive,–,inactive,inactive,inactive,–,13.2 µM (active),inactive,3.72 µM (active),inactive,–,inactive,inactive,inactive,inactive,inactive,–
NC1(c2ccc(-c3nc4ccn5c(=O)[nH]nc5c4cc3-c3ccccc3)cc2)CCC1,inactive,0.332 µM (active),11.8 µM (active),3.72 µM (active),14.8 µM (active),0.296 µM (active),inactive,1.87 µM (active),11.8 µM (active),0.0833 µM (active),–,0.662 µM (active),5.26 µM (active),5.26 µM (active),inactive,inactive,inactive,inactive,1.48 µM (active)
